Among the data in PubChem BioAssay (NCI) are growth values, retold here.

Common to all, as to assay: NCI-60 one-dose screen, 48 h (100 = growth as untreated, 0 = no growth, -100 = all killed)
What all share (details): 10 µM unless noted

The test system of experiment [1] is HCT-15 colon.
In experiment [2] the test system is HT29 colon.
The test system of experiment [3] is SNB-75 CNS.
Experiment [4] has as its system SNB-19 CNS.
Experiment [5] has as its system U251 CNS.
The subject of experiment [6] is PC-3 prostate.
The subject of experiment [7] is SK-MEL-5 melanoma.
Experiment [8] has as its system UACC-62 melanoma.
For experiment [9], the system named is SK-MEL-28 melanoma.
In experiment [10] the test system is LOX IMVI melanoma.

Each structure is given as a SMILES string. About 83,000 compounds went through this panel and 20% of them were active in at least one assay; those are over-represented in the sample as a whole.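 Negative percent growth values reflect cell death: -40 means 40% of the cells present at the start died, and -100 means all died.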 Unmarked numbers belong to inactive results. Activity calls are given as the source filed them. Rule for the calls: active = growth percent below 10; inactive = the rest.

As for `O=C(NCCCNc1cc(-c2cn(-c3ccccc3)nc2-c2cccc(O)c2)ccn1)c1cccc(O)c1`, the growth in experiment [1] was 79.5%; in experiment [2], 87%; in [3], 59.8%; in experiment [4] it was 79.7%; in experiment [5], 42.3%; in experiment [6], 39.4%. Also, the growth is 43.7% in experiment [7], 42% in [8] and 77.6% in experiment [9].
As for `Cc1cc(NCc2cc(Nc3ccnc4cc(Cl)ccc34)ccc2F)nc(Cl)n1`, the growth is 27% in experiment [1]; 28.1% in experiment [2]; 71.5% in experiment [3]; 58.3% in experiment [4]; 44.8% in experiment [5]; 34.9% in experiment [6]. Besides, the growth in experiment [7] is 3.73% (active); in [8], 45.2%; in experiment [9], 72.1%.
On to `Fc1ccc(CNc2c3ccccc3nc3ccccc23)cc1F`, for which the growth in [1] was 18%; in experiment [2], 13.4%; in [3], 66.2%; in experiment [4], 32.9%; in experiment [5] it was 30.3%; in [6] it was 35.7%. The growth is 66.2% in experiment [7], 60% in experiment [8], 12.5% in experiment [10] and 82.4% in [9].
For `C=CCSc1nc2ccccc2cc1/C=N/O`, the growth in [1] is 95.8%; in [2] it was 92.7%; in experiment [3], 58%; in experiment [4] it was 89.3%; in [5], 86.6%; in [6] it was 83.1%. Moreover, the growth in experiment [7] is 96.3%; in [8] it was 71.2%; in experiment [9] it was 88%.
As for `COc1c(CCC[P+](c2ccccc2)(c2ccccc2)c2ccccc2)cc2c(c1OC)OCO2`, the growth in [1] was 92.3%; in experiment [2], 38.2%; in experiment [3], -3.69% (active); in experiment [4] it was 9.64% (active); in [5] it was 7.32% (active); in experiment [6] it was -0.165% (active). The growth in experiment [7] is -68.6% (active); in experiment [8] it was -3.8% (active); in experiment [9], 25.1%.
Take `O=C(O)C1CCC(=O)N1C(=O)OCc1ccccc1` (stereo not given): the growth in [1] is 97.3%; in [2] it was 101%; in [3] it was 80.9%; in experiment [4], 97.8%; in [5], 102%; in experiment [6], 100%. The values for the growth in experiment [7], in [8] and in [9] were 105%, 87% and 140%, respectively.
In the case of `Cc1ccc(-c2cc(-c3ccccc3C)[nH]c(=O)c2C#N)s1`, the growth in experiment [1] is 90.5%; in experiment [2] it was 122%; in [3], 71.6%; in [4], 88.5%; in experiment [5], 91.2%; in experiment [6], 85.6%. Besides, the growth in experiment [7] was 89.8%; in experiment [8], 75.5%; in experiment [10], 82.8%; in [9], 110%.
Turning to `O=Cc1ccc(O)c2ncccc12`, the growth was 22.9% in experiment [1]; 87.7% in experiment [2]; 73.9% in [3]; 68.1% in experiment [4]; 25.3% in experiment [5]; 16.6% in [6]. Moreover, the growth in experiment [7] was 44%; in [8], 45.1%; in [9] it was 38.6%.
As for `COC(=O)c1c2c(c[n+]([O-])c1C)C(=O)C=CC2=O`, the growth in [1] was 12.4%; in [2], 106%; in experiment [3], 125%; in experiment [4], 79.8%; in [5], 37.7%; in experiment [6], 65.8%. Also, the growth in [7] was 72%; in [8] it was 0.925% (active); in experiment [10], 47.3%; in [9], 49%.
Take `O=c1ssc(Cl)c1-c1ccccc1`: the growth in experiment [1] was 101%; in experiment [2] it was 103%; in experiment [3], 90.5%; in experiment [4], 111%; in [5], 104%; in [6], 79.5%. The growth in experiment [7] was 97.1%; in [8], 95.4%; in [9], 100%.
For the compound `CC1=C(SCCC(=O)OC(C[Se]C2=C(C)C(=O)c3ccccc3C2=O)C(=O)NCCCCCC(=O)OCc2ccccc2)C(=O)c2ccccc2C1=O` (stereo not given), the growth in experiment [1] is 56.5%; in experiment [2], 25.9%; in experiment [3], 55.5%; in experiment [4], 38.6%; in experiment [5], 22.9%; in [6], 11.4%. The growth was 8.74% (active) in experiment [7], 65.2% in [8], 39.7% in experiment [10] and 53.6% in experiment [9].
In the case of `O=C(Nc1ccc(-n2cc(-c3ccncc3)c(-c3ccc(Cl)c(O)c3)n2)cc1)N1CCOCC1`, the growth in experiment [1] was 102%; in [2], 98.1%; in [3] it was 93.3%; in experiment [4], 103%; in experiment [5], 96.9%; in [6], 87.4%. Besides, the growth in [7] was 99.1%; in experiment [8] it was 101%; in experiment [9], 100%.
Turning to `COc1ccc(-c2cc(-c3cc(OC)ccc3OC)nc(SCC(=O)c3ccccc3)c2C#N)cc1`, the growth in [1] is 109%; in experiment [2] it was 95%; in [3], 68%; in experiment [4] it was 107%; in experiment [5] it was 90.4%; in experiment [6], 88.3%. The growth in [7] is 98.8%; in [8], 78.4%; in [9] it was 103%.
For the compound `O=C1CC(N2C(=O)/C(=C/C(Cl)=C\c3ccc([N+](=O)[O-])cc3)SC2=S)C(=O)N1c1ccc(O)cc1` (stereo not given), the growth is -38.2% (active) in experiment [1]; -16.7% (active) in [2]; 14.9% in experiment [3]; -9.69% (active) in experiment [4]; -39.5% (active) in experiment [5]; 5.02% (active) in experiment [6]. For the same compound, the growth was -39.1% (active) in experiment [7], -63.2% (active) in experiment [8] and -34% (active) in experiment [9].
